Several values for one entry are separate records, joined by “and”; a condition that tells them apart may be missing. Equal values may be shown once. Compounds without any hit were thinned out: in the full panel of roughly 83,000, 20% have a hit.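 Treatment: one concentration, 48 hours, 96-well format. Scoring: percent growth, with anything below 10 considered active.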 Activity calls are given as the source filed them.

Some test systems named below: T-47D breast; BT-549 breast; MDA-MB-435 melanoma; SW-620 colon; HCT-116 colon; HCC-2998 colon; KM12 colon; MDA-MB-468 breast; MCF7 breast.
What all share (assay): NCI-60 one-dose screen, 48 h (100 = growth as untreated, 0 = no growth, -100 = all killed)
Common to all, as to conditions: 10 µM

As for `O=C(CNc1nc(-c2ccccc2)cs1)Nc1ccc(Cl)cc1`, the growth in the assay on T-47D breast is -34.6% (active); with BT-549 breast it was -54.5% (active); in the assay on MDA-MB-435 melanoma it was -58.5% (active); in the assay on SW-620 colon it was -68.5% (active); in the assay with HCT-116 colon it was -41.2% (active); in the assay on HCC-2998 colon it was -94.6% (active). The growth is -83.8% (active) with KM12 colon and -81.2% (active) with MDA-MB-468 breast.

With `COc1ccc(C(=O)/C=C/c2cc(F)cc(C(F)(F)F)c2)cc1S(N)(=O)=O`, the growth in the assay on T-47D breast is 6.93% (active); in the assay with BT-549 breast, -73% (active); in the assay on MDA-MB-435 melanoma it was -56.2% (active); in the assay with SW-620 colon it was -90.6% (active); with HCT-116 colon, -55% (active); in the assay with HCC-2998 colon, -89.6% (active). Moreover, the growth in the assay with KM12 colon is -82.4% (active); with MDA-MB-468 breast, -93.2% (active).

Regarding `C#CCNC(=O)[C@]12CCC(C)(C)C[C@H]1C1=CC[C@@H]3[C@@](C)(CCC#N)[C@H](C(=C)C)CC[C@@]3(C)[C@]1(C)CC2`, the growth in the assay with T-47D breast is 28% (inactive); in the assay with BT-549 breast, 75.6% (inactive); with MDA-MB-435 melanoma, 72.2% (inactive); in the assay with SW-620 colon it was 74.1% (inactive); with HCT-116 colon, 27.2% (inactive); in the assay with KM12 colon, 54.8% (inactive). In addition, the growth in the assay on MDA-MB-468 breast is 34.7% (inactive).

For the compound `CC1(C)[C@@H](NCO)CC[C@]2(C)[C@H]3C(=O)C=C4[C@@H]5C[C@](C)(CO)CC[C@]5(C)CC[C@@]4(C)[C@]3(C)CC[C@@H]12`, the growth is 63.9% (inactive) with T-47D breast; 59.9% (inactive) with MDA-MB-435 melanoma; 35.2% (inactive) with SW-620 colon; 33.7% (inactive) in the assay on MCF7 breast; 37.8% (inactive) in the assay with HCT-116 colon; 40.8% (inactive) in the assay with HCC-2998 colon. For the same compound, the growth was 65.7% (inactive) with KM12 colon and 47.2% (inactive) in the assay on MDA-MB-468 breast.

Consider `O=C(Nc1cccc([N+](=O)[O-])c1)Nc1cccc([N+](=O)[O-])c1`, for which the growth in the assay on T-47D breast is 40.6% (inactive); in the assay with MDA-MB-435 melanoma it was 90.3% (inactive); in the assay on SW-620 colon, 87.9% (inactive); in the assay on MCF7 breast, 72.5% (inactive); in the assay with HCT-116 colon, 54.4% (inactive); in the assay with HCC-2998 colon, 88% (inactive). The growth in the assay with KM12 colon is 70.6% (inactive); in the assay with MDA-MB-468 breast, 7.95% (active) and 24.6% (inactive).

For the compound `COc1cccc(-c2ccnc(/N=C(\N)Nc3ccc(S(=O)(=O)Nc4nc(C)cc(C)n4)cc3)n2)c1`, the growth is 88.4% (inactive) in the assay with T-47D breast; 109% (inactive) in the assay with MDA-MB-435 melanoma; 105% (inactive) with SW-620 colon; 75.9% (inactive) in the assay with MCF7 breast; 103% (inactive) with HCT-116 colon; 114% (inactive) in the assay on HCC-2998 colon. Besides, the growth in the assay on KM12 colon was 98% (inactive); with MDA-MB-468 breast, 115% (inactive).

With `O=C(/C=C/Nc1ccc(F)cc1F)c1ccc2c(c1)Nc1ccccc1S2`, the growth with T-47D breast was 80.1% (inactive); with MDA-MB-435 melanoma, 9.72% (active); in the assay on SW-620 colon, 55.1% (inactive); in the assay on MCF7 breast, 37.9% (inactive); in the assay with HCT-116 colon, 58.6% (inactive); in the assay with HCC-2998 colon, 79.7% (inactive). For the same compound, the growth with KM12 colon is 51.6% (inactive); in the assay with MDA-MB-468 breast it was 41.9% (inactive).

Take `CC(=O)OC[C@@]1(C)C2CC[C@]3(C)C(CC=C4C5CC(C)(C)CC[C@]5(C(=O)Nc5ccccc5)CC[C@]43C)[C@@]2(C)C[C@@H](OC(C)=O)[C@@H]1OC(C)=O` (stereo not given in full): the growth is 15.3% (inactive) with T-47D breast; 45.7% (inactive) with MDA-MB-435 melanoma; 36.3% (inactive) in the assay with SW-620 colon; 24.4% (inactive) in the assay with MCF7 breast; 25.4% (inactive) with HCT-116 colon; 42.3% (inactive) with HCC-2998 colon. Further, the growth in the assay on KM12 colon is 49% (inactive); in the assay on MDA-MB-468 breast it was -4.16% (active).

As to `N#Cc1ccc(-c2nn(-c3ccc(C(=O)O)cc3)cc2CNc2ccc(Oc3ccccc3)cc2)cc1`, the growth in the assay on T-47D breast is 22.6% (inactive); with MDA-MB-435 melanoma it was 63.6% (inactive); in the assay on SW-620 colon it was 59.3% (inactive); in the assay with MCF7 breast, 59.8% (inactive); with HCT-116 colon, 16.7% (inactive); with HCC-2998 colon it was 11.5% (inactive). Moreover, the growth was 16.3% (inactive) in the assay with KM12 colon and 103% (inactive) with MDA-MB-468 breast.

On to `O=C(c1ccc(O)cc1)C1[C@H](c2ccc(Br)cc2)[C@@H](c2ccccc2)NC12C(=O)Nc1ccccc12` (stereo not given in full), for which the growth was 38.4% (inactive) in the assay with T-47D breast; 13.4% (inactive) with MDA-MB-435 melanoma; 26.2% (inactive) in the assay on SW-620 colon; 8.43% (active) in the assay on MCF7 breast; 17.3% (inactive) with HCT-116 colon; -34.8% (active) with HCC-2998 colon. The growth in the assay with KM12 colon is 1.31% (active); with MDA-MB-468 breast, 0.478% (active).

Regarding `Nc1cccnc1/C=N/NC(=S)NCCNC(=O)c1ccc(-n2nc(-c3ccccc3O)nc2-c2ccccc2O)cc1`, the growth in the assay on T-47D breast is 7.42% (active); in the assay on MDA-MB-435 melanoma, 53.8% (inactive); with SW-620 colon, 58.5% (inactive); in the assay on MCF7 breast, 5.17% (active); in the assay on HCT-116 colon, 7.1% (active); in the assay with HCC-2998 colon, -7.32% (active). Also, the growth is 11.6% (inactive) in the assay with KM12 colon and -56.1% (active) with MDA-MB-468 breast.

For `COc1ccc2[nH]cc(/C=N/Nc3cccc(Cl)n3)c2c1`, the growth in the assay on T-47D breast is 31.5% (inactive); with MDA-MB-435 melanoma it was 44.7% (inactive); in the assay with SW-620 colon it was 79.7% (inactive); in the assay with MCF7 breast it was 31.9% (inactive); with HCT-116 colon, 37.3% (inactive); in the assay with KM12 colon, 21.3% (inactive).

Regarding `O=S(=O)(c1ccc(Cl)cc1)c1nc(-c2ccccc2)oc1S(=O)(=O)c1ccc(Cl)cc1`, the growth in the assay with T-47D breast was 78.8% (inactive); in the assay on MDA-MB-435 melanoma, 82.3% (inactive); with SW-620 colon, 46.8% (inactive); in the assay on MCF7 breast, 36.3% (inactive); in the assay with HCT-116 colon it was 58.9% (inactive); with HCC-2998 colon, 95.8% (inactive). In addition, the values for the growth in the assay on KM12 colon and with MDA-MB-468 breast were 93.2% (inactive) and 76% (inactive), respectively.

For the compound `Cc1cc(C)nc(SCC(=O)Nc2ccc(S(N)(=O)=O)cc2)n1`, the growth with T-47D breast is 105% (inactive); in the assay on MDA-MB-435 melanoma it was 107% (inactive); with SW-620 colon, 116% (inactive); in the assay with MCF7 breast, 96.6% (inactive); with HCT-116 colon, 111% (inactive); in the assay with HCC-2998 colon it was 109% (inactive). In addition, the results for the growth in the assay with KM12 colon and with MDA-MB-468 breast were 107% (inactive) and 98.2% (inactive), respectively.

Take `COc1ccc(-c2ccc(SCC(=O)Nc3ccc(C#N)cc3)nn2)cc1`: the growth was 79.5% (inactive) in the assay on T-47D breast; 98.8% (inactive) with MDA-MB-435 melanoma; 102% (inactive) in the assay with SW-620 colon; 88.8% (inactive) in the assay with MCF7 breast; 87% (inactive) with HCT-116 colon; 104% (inactive) in the assay on HCC-2998 colon. Besides, the values for the growth with KM12 colon and in the assay on MDA-MB-468 breast were 99.9% (inactive) and 88.1% (inactive), respectively.

`OCc1[nH]nc2cc(Nc3ncc4ccc(Br)c(OC5CCC(O)CC5)c4n3)ccc12` (stereo not given): the growth in the assay on T-47D breast was 2.7% (active); with MDA-MB-435 melanoma, -15.7% (active); in the assay with SW-620 colon it was -18.6% (active); in the assay with MCF7 breast, -74.7% (active); in the assay on HCT-116 colon it was 6.59% (active); in the assay on HCC-2998 colon, -49% (active). The growth is 2.85% (active) with KM12 colon and -87.8% (active) with MDA-MB-468 breast.

For the origin of these results see PubChem BioAssay (NCI).
